Records with an inconclusive call do not appear. Active and inactive are the calls of the source.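 Rule for the calls, unless noted: active = Her2 level under about 52% in both replicate screens, with viability over 70% of control (limit read from the data); inconclusive = Her2 under the limit in one screen only, or viability under 70%; inactive = Her2 level above the set limit.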

Test [1] can be described thus: S. cerevisiae growth inhibition in restrictive medium, OD615, pilot screen, restrictive growth control, yeast lifespan reduction project (AID 706;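 active = growth inhibition above a set limit, 3 SD over mean compound inhibition, in both replicates, cut at about 43% in these data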;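 note: modified DeaD lifespan yeast strain shifted to restrictive glucose medium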). The note with it: OD615, 48 h, at 10 µM, stronger effect = higher value.
Test [2] can be described thus: doxorubicin toxicity protection in MRP-1 cells – H69AR cells, CellTiter-Glo, duplicate, MRP-1 activator project, pilot screen (AID 807;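 active = viability increase at or above a cutoff of the median across tested compounds plus 3 SD, cut at about 8.5% in these data, passing the limit was not always enough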;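 note: compound pretreatment 18-22 h then 72 h combined with doxorubicin; 0% = doxorubicin alone and 100% = vehicle without doxorubicin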). The note with it: H69AR viability with doxorubicin, CellTiter-Glo luminescence; at 10 µM; stronger effect = higher value.
The nature of test [3]: viability of HCT116 without oncogenic beta-catenin – human colon tumor cells, pilot screen (AID 823;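 active = cell viability at or below a set limit in both duplicate runs, the limit being the all-compound median minus 4 SD, cut at about 23% in these data, passing the limit was not always enough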;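 note: 0% = wells killed by 20 µM Hyamine and 100% = untreated DMSO cell wells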). Particulars: HCT116 beta-catenin knockout viability, CellTiter-Glo, 60 h; at 10 µM; stronger effect = lower value.
A short description of test [4]: RAM pathway blockade in budding yeast – dse1pr::URA3 reporter, 5-FOA selection, pilot screen (AID 869;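 active = inhibition over a set limit, the all-compound mean plus 3 SD, in both replicate runs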;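 note: 0% = DMSO wells with no growth and 100% = 10 µM 1-NA-PP1 with full growth; RAM network block rescues cells from 5-FOA so hits raise OD615 growth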). Particulars: S. cerevisiae dse1pr::URA3 5-FOA growth, OD615, 2 d; at 10 µM; stronger effect = higher value; strain carries analog-sensitive mutant Cbk1 kinase.
Test [5] in a line: RAM signaling pathway blockade in yeast – S. cerevisiae, Pdr1DBD-CYC8 efflux-inhibited sensitized strain, primary screen (AID 1298;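 active = RAM network inhibition above 8.4% in each of two replicates, 3 SD over the compound average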;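 note: 0% = DMSO untreated cells without growth and 100% = 10 µM 1-NA-PP1 full growth; higher means more yeast growth rescued from 5-FOA killing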). The note with it: S. cerevisiae cbk1-as DSE1-URA3 strain, 5-FOA growth OD615, 2 d; at 50 µM; stronger effect = higher value.
Test [6] is described as follows: Her2 expression decrease, cell viability multiplex – SKBR3 breast tumor cells, AlphaScreen, ATP viability, primary screen (AID 461).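 For Her2 level: lower value means less Her2 protein in the cells.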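 For viability: percent of carrier control wells set as 100% viability.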 Particulars: SKBR3 Her2 protein level, 18-24 h, measured here: SKBR3 viability, ATP luminescence, at 10 µM. In general terms: In Alpha technology, singlet oxygen from a donor bead excites a nearby acceptor bead.
Test [7] addresses Receptor tyrosine-protein kinase erbB-2 (Homo sapiens) (UniProt P04626). Described as above. Particulars: 18-24 h, at 10 µM, stronger effect = lower value.
Test [8] can be described thus: reduced viability of SK-BR-3 breast cancer cells – cell-based, 24 h, human, pilot screen (AID 572;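 active = viability at or below 10% of carrier control in both of two separate runs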;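 note: compound exposure lasted between 18 and 24 h rather than exactly 24 h; 100% = carrier-treated control wells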). Particulars: SK-BR-3 viability, CellTiter-Glo luminescence, at 10 µM, stronger effect = lower value. In general terms: ATP-based viability assays read luminescence as a measure of living cells.
Test [9] in a line: HUVEC growth inhibition – cell-based, human, primary screen (AID 575;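 active = viability at or below 30% in both replicate assays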;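 note: 100% = median of untreated cell wells with 0.1% DMSO on each plate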). Particulars: HUVEC proliferation, CellTiter-Glo luminescence, 72 h; at 10 µM; stronger effect = lower value.
Test [10] can be described thus: H69AR cell proliferation blockers – human, duplicate replicates, primary screen (AID 580;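 active = viability at or under a set limit in both replicates, limit being median viability minus 3 SD, cut at about 48% in these data, passing the limit was not always enough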;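 note: 100% = mean luminescence of untreated wells and 0% = no signal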). The note with it: H69AR lung tumor cells viability, ATP luminescence, 72 h; at 10 µM; stronger effect = lower value.
Test [11] in a line: MRP1 drug-resistance reversers in H69AR cells – cell-based, doxorubicin co-treatment, pilot screen (AID 601;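 active = viability loss from added drug above about 55%, and viability with drug at most 40%, in both replicates, limit read from the data, passing the limit was not always enough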). The note with it: CellTiter-Glo, 72 h, at 10 µM; for differential viability (reversal): stronger effect = higher value.
A short description of test [12]: viability of PTEN-null HCT116 cells – cell-based, HCT116 clonal line, CellTiter-Glo, pilot screen (AID 824;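 active = viability at or below 27.92% in each of two runs, the all-compound median minus 4 SD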;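 note: 0% = 20 µM Hyamine control and 100% = vehicle cell control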). Particulars: HCT116 PTEN-deleted viability, 60 h, at 10 µM, stronger effect = lower value.
The mark [13] stands for this setting: H69AR cells + 2 uM doxorubicin, measured here: viability with 2 uM doxorubicin, stronger effect = lower value.
Setting [14] is: H69AR cells, compound alone cytotoxicity.

Receptor tyrosine-protein kinase erbB-2 (Homo sapiens), sequence (P04626 whole entry, looked up): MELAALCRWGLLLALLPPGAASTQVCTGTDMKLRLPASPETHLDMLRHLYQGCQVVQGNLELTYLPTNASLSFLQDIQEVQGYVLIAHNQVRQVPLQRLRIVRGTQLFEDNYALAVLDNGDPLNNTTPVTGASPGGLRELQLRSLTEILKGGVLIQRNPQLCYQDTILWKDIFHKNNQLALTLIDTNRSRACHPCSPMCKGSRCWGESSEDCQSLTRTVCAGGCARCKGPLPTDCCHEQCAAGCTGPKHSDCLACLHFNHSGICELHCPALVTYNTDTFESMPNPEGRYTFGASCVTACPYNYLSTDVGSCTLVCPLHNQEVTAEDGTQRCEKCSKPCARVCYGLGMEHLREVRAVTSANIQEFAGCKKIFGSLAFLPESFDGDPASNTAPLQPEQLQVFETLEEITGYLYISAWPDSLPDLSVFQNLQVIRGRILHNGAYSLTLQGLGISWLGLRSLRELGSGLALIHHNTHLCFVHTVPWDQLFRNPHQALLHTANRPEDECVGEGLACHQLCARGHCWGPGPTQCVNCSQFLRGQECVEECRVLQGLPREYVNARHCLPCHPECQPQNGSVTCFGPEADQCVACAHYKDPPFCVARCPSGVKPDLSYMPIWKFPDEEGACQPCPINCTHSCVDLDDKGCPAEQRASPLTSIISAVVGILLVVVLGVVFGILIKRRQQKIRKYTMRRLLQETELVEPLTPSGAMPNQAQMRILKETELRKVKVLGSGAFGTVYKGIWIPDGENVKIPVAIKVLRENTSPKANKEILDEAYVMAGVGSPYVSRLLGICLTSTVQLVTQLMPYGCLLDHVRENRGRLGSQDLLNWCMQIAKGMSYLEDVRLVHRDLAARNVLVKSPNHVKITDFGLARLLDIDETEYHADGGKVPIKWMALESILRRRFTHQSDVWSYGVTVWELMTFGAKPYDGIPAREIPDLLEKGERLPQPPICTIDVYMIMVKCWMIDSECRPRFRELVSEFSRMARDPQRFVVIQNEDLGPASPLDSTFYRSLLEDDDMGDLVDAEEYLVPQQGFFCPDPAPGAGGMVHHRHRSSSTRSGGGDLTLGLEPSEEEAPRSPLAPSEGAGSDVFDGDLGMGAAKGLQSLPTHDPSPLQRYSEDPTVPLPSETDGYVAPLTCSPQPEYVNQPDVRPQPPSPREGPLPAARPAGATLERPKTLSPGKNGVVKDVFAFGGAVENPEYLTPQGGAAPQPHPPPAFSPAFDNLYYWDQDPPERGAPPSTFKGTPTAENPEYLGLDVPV

`CC(C)Sc1nc(O)c(Cc2ccccc2)c(=O)[nH]1`: in [1], the growth inhibition was -0.8% (inactive). Besides, the viability increase in test [2] is -0.54% (inactive). Further, the viability (usually a read-out of living cells in per cent, often relative to untreated cells) in test [3] was 104% (inactive). The inhibition – broadly, the share of the control response that was lost under treatment – in [4] was 2.81% (inactive). Further, the RAM network inhibition in [5] was 6.91% (inactive).

In the case of `Cc1ccc(C)c(OCCCC(C)(C)C(=O)O)c1`, the viability is 130% in [6]; 130% (inactive) in [8]; 100% (inactive) in test [9]; 109% (inactive) in test [10]; 91.5% in test [11] (setting [13]); 109% in test [11] (setting [14]). The Her2 level in [7] is 104% (inactive). Also, the differential viability (reversal) in test [11] (H69AR cells + 2 uM doxorubicin) was 17.2% (inactive).

Consider `CC(=O)OCC(=O)[C@@]12OC3(CCCC3)O[C@@H]1C[C@H]1[C@@H]3CCC4=CC(=O)C=C[C@]4(C)[C@@]3(F)[C@@H](O)C[C@@]12C`, for which the viability was 132% in test [6]; 132% (inactive) in [8]; 86.6% (inactive) in [9]; 83.1% (inactive) in test [10]; 80.3% in test [11] (setting [13]); 83.1% in [11] (setting [14]). The Her2 level in [7] was 91.5% (inactive). Further, in [11] (H69AR cells + 2 uM doxorubicin), the differential viability (reversal) was 2.75% (inactive).

With `O=C1C(=C2CCCCC2)SC(=S)N1Cc1ccco1`, the viability increase in test [2] is -4.02% (inactive). The viability in [3] was 80.2% (inactive); in [12], 84.4% (inactive). In addition, the inhibition in test [4] is 0.825% (inactive). Besides, the RAM network inhibition in test [5] was 2.66% (inactive).

Regarding `COc1ccc(/C=C(/C#N)c2cccnc2)cc1OC`, the viability in test [6] was 92%; in test [8], 92% (inactive); in test [9] it was 96.9% (inactive); in test [10] it was 103% (inactive); in [11] (setting [13]), 96.7%; in [11] (setting [14]), 103%. Further, the Her2 level in test [7] was 97.5% (inactive). For the same compound, in [11] (H69AR cells + 2 uM doxorubicin), the differential viability (reversal) is 6.09% (inactive).

As for `Cc1ccccc1C(OCCN(C)C)c1ccccc1` (stereo not given), the viability in test [6] was 93%; in test [8], 93% (inactive); in test [9], 98.9% (inactive); in test [10] it was 91.3% (inactive); in [11] (setting [13]), 80.5%; in test [11] (setting [14]), 91.3%. Besides, in test [7], the Her2 level was 86% (inactive). Also, the differential viability (reversal) in [11] (H69AR cells + 2 uM doxorubicin) was 10.8% (inactive).

Consider `CS(=O)(=O)Nc1ccc([N+](=O)[O-])cc1Oc1ccccc1`, for which the viability is 118% in [6]; 118% (inactive) in [8]; 106% (inactive) in test [9]; 108% (inactive) in test [10]; 97.6% in test [11] (setting [13]); 108% in [11] (setting [14]). The Her2 level in [7] was 103% (inactive). Moreover, the differential viability (reversal) in test [11] (H69AR cells + 2 uM doxorubicin) is 10.3% (inactive).

With `C[C@]12CC[C@@H]3c4ccc(OS(=O)(=O)O)cc4CC[C@H]3[C@@H]1CCC2=O`, the values for the viability in test [6], in test [8] and in [9] were 87%, 87% (inactive) and 99.6% (inactive), respectively. Besides, the Her2 level in test [7] is 108% (inactive).

Regarding `Cc1nc2ccccc2c2nc3ccccc3n12`, in test [1], the growth inhibition is 43.3% (active). In test [2], the viability increase was -0.65% (inactive). In addition, the viability in [12] is 62.4% (inactive). Besides, in [4], the inhibition is 3.25% (inactive). Moreover, in test [5], the RAM network inhibition was 0.87% (inactive).

For `O=C(CSCc1ccco1)Nc1cc(C(F)(F)F)ccc1N1CCOCC1`, in [2], the viability increase was -5.7% (inactive). The viability in [3] was 63.4% (inactive); in test [12], 79.1% (inactive). The inhibition in test [4] is 1.91% (inactive). In [5], the RAM network inhibition is 4.46% (inactive).

Turning to `C[C@]12C=CC(=O)C=C1CC[C@H]1[C@@H]3C[C@@H](O)[C@](O)(C(=O)CO)[C@@]3(C)C[C@H](O)[C@@]12F`, the viability in test [6] was 94%; in test [8] it was 94% (inactive); in [9], 101% (inactive); in [10], 106% (inactive); in test [11] (setting [13]), 109%; in [11] (setting [14]) it was 106%. Besides, the Her2 level in test [7] is 110% (inactive). The differential viability (reversal) in test [11] (H69AR cells + 2 uM doxorubicin) is -2.81% (inactive).

Consider `CCC(=O)O[C@]1(C(=O)CCl)[C@@H](C)C[C@H]2[C@@H]3CCC4=CC(=O)C=C[C@]4(C)[C@@]3(F)[C@@H](O)C[C@@]21C`, for which the viability is 122% in [6]; 122% (inactive) in test [8]; 84.9% (inactive) in test [9]; 87.3% (inactive) in test [10]; 101% in test [11] (setting [13]); 87.3% in test [11] (setting [14]). In addition, the Her2 level in test [7] is 86.5% (inactive). Moreover, the differential viability (reversal) in test [11] (H69AR cells + 2 uM doxorubicin) is -13.3% (inactive).

On to `Nc1nnc(-c2cccc(Cl)c2Cl)c(N)n1`, for which the viability was 109% in [6]; 109% (inactive) in [8]; 103% (inactive) in [9]; 97.1% (inactive) in test [10]; 93.4% in [11] (setting [13]); 97.1% in test [11] (setting [14]). In addition, the Her2 level in [7] is 124% (inactive). Further, the differential viability (reversal) in test [11] (H69AR cells + 2 uM doxorubicin) was 3.66% (inactive).

Regarding `COc1cc2nc(N3CCN(C(=O)C4CCCO4)CC3)nc(N)c2cc1OC` (stereo not given), the viability is 100% in [6]; 100% (inactive) in [8]; 98.5% (inactive) in test [9]; 91.6% (inactive) in [10]; 92% in test [11] (setting [13]); 91.6% in [11] (setting [14]). The Her2 level in test [7] is 99% (inactive). Further, the differential viability (reversal) in [11] (H69AR cells + 2 uM doxorubicin) was -0.44% (inactive).

For `O=C1N[C@@H](Cc2cnc[nH]2)C(=O)N2CCC[C@@H]12`, the viability is 113% in test [6]; 113% (inactive) in test [8]; 94.9% (inactive) in test [9]; 87.1% (inactive) in test [10]; 89.3% in [11] (setting [13]); 87.1% in [11] (setting [14]). Moreover, the Her2 level in [7] was 97% (inactive). Further, the differential viability (reversal) in test [11] (H69AR cells + 2 uM doxorubicin) is -2.25% (inactive).

As for `O=C(c1cc(-c2ccccc2O)on1)N1CCc2ccccc2C1`, the viability increase in test [2] was -0.83% (inactive). Besides, the viability in [3] was 97.9% (inactive); in [12], 90.5% (inactive). The inhibition in test [4] is 0.485% (inactive). In addition, the RAM network inhibition in [5] was 7.78% (inactive).

On to `CC(C)(C)NC[C@H](O)COc1nsnc1N1CCOCC1`, for which the viability in [6] is 112%; in test [8] it was 112% (inactive); in test [9], 99.8% (inactive); in test [10], 106% (inactive); in test [11] (setting [13]), 104%; in test [11] (setting [14]), 106%. The Her2 level in test [7] is 110% (inactive). Besides, the differential viability (reversal) in [11] (H69AR cells + 2 uM doxorubicin) is 2.23% (inactive).

For the compound `C[C@]12CCC(=O)C=C1CC[C@@H]1[C@@H]2C(=O)C[C@@]2(C)[C@H]1CC[C@]2(O)C(=O)CO`, the viability in test [6] is 82.5%; in test [8] it was 82.5% (inactive); in [9], 98% (inactive); in test [10], 101% (inactive); in [11] (setting [13]), 88.8%; in test [11] (setting [14]) it was 101%. In test [7], the Her2 level was 110% (inactive). Besides, the differential viability (reversal) in test [11] (H69AR cells + 2 uM doxorubicin) was 12.6% (inactive).

For the origin of these results see PubChem BioAssay.
